# Assay outcomes as filed in PubChem.
# HEK cytotox = HEK 293 cell cytotoxicity; Potency, µM (top dose mostly 115 µM), inactives show at the top dose activity change, negative = cytotoxicity, usual class: inhibitors; 6.6% of 94,000 active; HEK 293 viability, ATP luminescence (CellTiter-Glo), 48-72 h; note: nearly all actives have a fitted effect of over 60% in size
#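 HEK 293 seeded at 250 cells/well receive compound via pintool. After 48 or 72 hr at 37 degree Celsius, 5% CO2 and 95% humidity, CellTiter-Glo is dispensed and luminescence read following 10 min at room temperature.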
# GPT2 inhibitor = inhibitors of human GPT2 alanine aminotransferase. AID 1671188. Potency, µM (doses to about 57.7 µM), inactives show top-dose activity change, negative = inhibition, hits mostly inhibitors. 0.25% of 100,000 active. Recombinant GPT2, coupled pyruvate oxidase/HRP Amplex Red fluorescence. Q8TD30; note: nearly all actives have a fitted effect of over 60% in size
# Target sequence (Q8TD30 whole entry, looked up): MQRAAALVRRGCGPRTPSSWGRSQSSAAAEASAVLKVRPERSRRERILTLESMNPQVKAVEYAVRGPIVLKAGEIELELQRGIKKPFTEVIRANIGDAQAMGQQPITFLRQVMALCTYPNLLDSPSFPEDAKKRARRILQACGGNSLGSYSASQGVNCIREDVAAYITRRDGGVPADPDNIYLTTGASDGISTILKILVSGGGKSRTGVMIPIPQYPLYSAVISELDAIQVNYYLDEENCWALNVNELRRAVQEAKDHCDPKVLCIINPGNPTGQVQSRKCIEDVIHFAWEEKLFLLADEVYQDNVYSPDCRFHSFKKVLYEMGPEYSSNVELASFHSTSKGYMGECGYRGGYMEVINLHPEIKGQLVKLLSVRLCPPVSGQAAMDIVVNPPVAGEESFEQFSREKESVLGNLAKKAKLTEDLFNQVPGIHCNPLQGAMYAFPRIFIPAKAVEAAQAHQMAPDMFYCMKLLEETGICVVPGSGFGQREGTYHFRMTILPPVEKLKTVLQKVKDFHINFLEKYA
#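 Fluorescence of coupled pyruvate oxidase/HRP/Amplex Red system (50uM Amplex, 30 min, dark) reports pyruvate formed by GPT2. Enzyme reaction: 10ng/uL GPT2, 2mM L-alanine, 250uM a-KG, 30 min room temperature, pH 7.5; 50uM AOA control.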
# FLuc inh = blocks purified firefly luciferase enzyme activity; purified P. pyralis luciferase, luminescence, biochemical; Potency, µM (highest dose often 115 µM), most hits filed as inhibitors; 2.5% of 76,000 active; note: nearly all actives have a fitted effect of over 65% in size
#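 Luminescence read by CCD imager after adding enzyme (10nM final) to wells holding compound, titrated in qHTS. Substrates 10uM each D-luciferin and ATP; buffer 50mM Tris acetate pH 7.5, 10mM Mg acetate, Tween-20, BSA.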
# hNpr1 antagonist = blocks ANP-stimulated signaling of human Npr1 receptor | HEK293 hNpr1 GloSensor cGMP, ANP-stimulated luminescence | Potency, µM (series often up to 46.3 µM), without a hit: at the highest dose activity change, negative = inhibition, actives largely listed as inhibitors | P16066 | 1.6% of 76,000 active; calls by dose curve; note: nearly all actives have a fitted effect of over 60% in size
#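 HEK293 cells stably expressing human Npr1 and cGMP GloSensor pGS-40F, loaded 2 h with 2% GloSensor reagent, given compound 30 min at room temperature. Luminescence read before and 20 min after 0.1 nM hNppA.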
# 3T3 cytotox = NIH 3T3 cell cytotoxicity; NIH 3T3 viability, CellTiter-Glo ATP luminescence, 48-72 h; Potency, µM (series often up to 96.7 µM), for inactives: at the top dose activity change, negative = cytotoxicity, usual class: inhibitors; 4.3% of 94,000 active; AID 1345082; note: nearly all actives have a fitted effect of over 55% in size
#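 NIH 3T3 cells at 400 cells/well received 23 nL of compound by pintool and were incubated 48 or 72 h at 37 °C. Viability was read as ATP-coupled CellTiter-Glo luminescence.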
# * marks the source's active call; other numbers are inactive results; i = inactive; ? = inconclusive; / = no result given; [ ] = another dose, or the depositor's remark. Shown are actives, neighbours in structure and some others; about 10% of the full set was active somewhere. Unless noted, calls come from the whole dose curve; as a rule, active = well fitted curve in the direction sought with a large enough effect; inconclusive = small, poorly fitted or top-dose-only effect, or another doubt; inactive = no such curve, though single readings can be large; an effect the other way counts as inactive or inconclusive. % is set by controls: 0 for no effect and ±100 for the full control effect; potency is the fitted concentration of half-maximal effect.
SMILES,HEK cytotox,GPT2 inhibitor,FLuc inh,hNpr1 antagonist,3T3 cytotox
CC(C)Oc1ccc(C(=O)N2Cc3cnn(Cc4ccc(F)cc4)c3C2)cc1,?,3%[11.5 µM],i,?,?
COc1ccc(CN2CCC3(CC2)C(=O)NCN3Cc2ccc(Cl)cc2)cc1,40µM*,4%,i,-11%,?
FC(F)(F)c1ccc(CNc2cc(Cl)nc3ccnn23)cc1,?,-7%[88.5 µM],i,-38%[70.6 µM],?
COCCN1Cc2ccc(Nc3cccnc3)nc2C(C)(C(=O)Nc2cccc(F)c2)C1 (centres undefined),?,-11%[88.5 µM],i,-15%[70.6 µM],?
CN(C)CCNC(=O)c1ccc(-c2ccc(N3CCCCCC3)nc2)cc1,32µM*,i,?,-2%,18µM*
COc1ccc(S(=O)(=O)N2CCC(OC3CCN(C)CC3)CC2)cc1,-1%,i,i,-8%,-19%
Cc1ccc(OCC(=O)NCC2Cn3cccc3C(=O)N2C)cc1 (centres undefined),-5%,i,i,-25%,?
CC(c1ccccc1)N1Cc2cc(NC(=O)Cc3cccs3)ccc2OCC1=O (centres undefined),?,i,i,2%,?
CCC(c1cccnc1)N(C)C(=O)c1cc(COc2ccccc2)[nH]n1 (centres undefined),79µM*,-8%,i,-1%,-15%
CC(C)c1ccc(CC(=O)N2CCCc3ncc(C(=O)Nc4ccn(C)n4)cc32)cc1,89µM*,-6%[88.5 µM],i,-2%[70.6 µM],?
CNc1ncc(C(=O)N2CCCC3(CCC(=O)N(CCOC)C3)C2)cn1 (centres undefined),-2%,-14%,i,-1%,-2%
O=C(NCC(F)(F)F)C1CCCN(Cc2cccc(-c3ccc(F)cc3F)c2)C1 (centres undefined),?,-31%,/,/,?
OC[C@@H]1CNC[C@H]1C1CCN(Cc2ccsc2)CC1,1%,i,i,2%,1%
Cc1ccc(C2NC(=O)N(CC(=O)Nc3cc(F)cc(F)c3)C3=C2C(=O)OC3)cc1 (centres undefined),?,2%,i,-26%,?
COc1ccc(NC(=O)c2ccc3c(c2)N(C)C2CCCCCN2C3=O)cc1OC (centres undefined),?,i,i,-23%,?
N#Cc1ccc(C(=O)N2CCCCCCNC(=O)[C@@H]3CCCC[C@@H]32)cc1,-15%,i,i,8%,-13%
CC(C)C1=NOC2(CCN(C(=O)c3ccc4c(c3)OCO4)C2)C1 (centres undefined),-30%,1%,/,/,79µM*
Cn1ccnc1C(=O)N1CCC2(CC1)CC(N(Cc1ccccc1)C1CC1)CCO2 (centres undefined),?,i,i,-3%,?
CC(C)(C)c1ccnc(N[C@H]2CO[C@H]3[C@@H]2OC[C@@H]3NC(=O)NCc2ccccc2)n1,89µM*,?,i,-23%[70.6 µM],?
O=C(NCc1ccccn1)c1cn2cc(-c3cccc(C(F)(F)F)c3)sc2n1,?,i,/,/,-14%
CN(CCCOc1ccc(Cc2ccccc2)cc1)CCC(=O)O,/,i,/,/,/
O=C1COCC2(CN1Cc1cccc(OC(F)(F)F)c1)CN(c1ccccc1F)C2,89µM*,-18%[88.5 µM],i,0%[70.6 µM],89µM*
COc1ccc(C(=O)N2CCc3nc(-c4ccccc4)nc(-c4ccc(Cl)cc4)c3C2)cc1,22µM*,-2%,/,/,?
O=C(c1cccc(F)c1)N1CC(Oc2ccc(-c3nc(-c4ccccc4)no3)cc2)C1,?,i,i,-1%,-5%
COc1ccc(CNc2cc(Cl)nc3ccnn23)cc1,71µM*,5%[88.5 µM],i,-24%[70.6 µM],?
SMILES,HEK cytotox,GPT2 inhibitor,FLuc inh,hNpr1 antagonist,3T3 cytotox
O=S(=O)(c1cnc[nH]1)N1CCC(c2nc(CCOCC3CC3)no2)C1 (centres undefined),-5%,i,i,-1%,-11%
CCOC(=O)C1(Cc2ccccc2C(F)(F)F)CCN(Cc2ccccn2)CC1,40µM*,?,i,-1%,?
O=C(O)c1cccc(-c2n[nH]c3c2CC(=O)N(c2ccccc2)C3)c1,?,i,63µM*,-3%[70.6 µM],?
Cn1ccnc1CN1CCOc2cc([S+](=O)([O-])Nc3ccccc3)ccc2C1,112µM*,1%[88.5 µM],i,-20%[70.6 µM],-23%[138 µM]
CCc1cccc(NC(=O)c2ccc3c(c2)N(C)C2CCCCCN2C3=O)c1 (centres undefined),35µM*,i,?,0%,?
O=C(NCC1CCCCC1)c1cccnc1N1CC2CC(C1)[C@H]1CCCC(=O)N1C2 (some centres undefined),-1%,i,i,2%,4%
COc1ccccc1CNC(=O)[C@@H]1Cc2cn(C)c3cccc(c23)[C@H](CC(C)C)N1,45µM*,?,i,-20%[70.6 µM],50µM*
O=C(Cc1ccc(F)cc1)N1CCC2(CC1)CCN(CCc1ccccc1)c1ccccc1O2,45µM*,i,i,21%,?
COc1ccc(NC(=O)c2ccc3c(c2)C2(CCCN(C)C2)CN3Cc2cccnc2)cc1 (centres undefined),-14%,i,i,1%,32µM*
COC(=O)c1cc(OC)cc(OC)c1C(=O)c1c(OC)cc2c(c1O)C1CCCC(C)(O2)O1 (centres undefined),/,i,/,/,/
COc1cc(OC)c(CNC(=O)c2c(C)noc2-c2cccs2)c(OC)c1,79µM*,-2%,i,-3%,?
O=c1n(-c2ccncc2)nc2n1CCN(Cc1ccc(OC(F)(F)F)cc1)C2,22µM*,i,i,?,?
CS(=O)(=O)NCCc1ccc(CC2CCN(C(=O)CCC3CCCC3)CC2)cc1,?,3%,/,/,?
Cc1nn(C)cc1CN1CCc2n[nH]c(=O)n2CC1,-5%,i,i,2%,3%
CCn1ncc(N2CCCC(CC(=O)N3CCN(c4cccc(Cl)c4)CC3)C2)cc1=O (centres undefined),35µM*,i,i,?,?
Cc1cccc(CNC(=O)NCC2CCN(Cc3ccncc3)C2)c1 (centres undefined),1%,-23%,i,5%,-1%
COc1ccc(-c2ccc(NC(=O)c3ccccc3C)cc2)nn1,40µM*,/,/,/,?
COC(=O)[C@@H]1Cc2ncn(C(C)C)c2CN1C(C)=O,-4%[230 µM],3%[88.5 µM],i,4%[70.6 µM],3%[230 µM]
O=C1N2CCCC2CN1C1CCN(Cc2ccc(C(F)(F)F)cc2)CC1 (centres undefined),40µM*,i,i,?,?
Cc1cccc(NC(=O)Nc2ccc(C)n(CC(=O)NC(C)C)c2=O)c1,?,i,7.1µM*,-2%,-24%
O=C(Cc1ccc2c(c1)OCO2)NCc1cccnc1N1CCOCC1,-10%,-21%,28µM*,2%,-17%
Cc1cn2nnc(C(=O)N3CCC(C(=O)NCc4cccc(Cl)c4)CC3)c2c(=O)[nH]1,-1%,i,i,7%,-7%
Cc1ccc(C(=O)N2CCN(c3nccc(Nc4ccccc4Cl)n3)CC2)cc1,22µM*,i,/,/,?
